Test results: PubChem BioAssay (NCATS)
Results filed as inconclusive are left out. Active and inactive are the calls of the source. Calls come from the whole dose curve; as a rule, active = well fitted curve in the direction sought with a large enough effect; inconclusive = small, poorly fitted or top-dose-only effect, or another doubt; inactive = no such curve, though single readings can be large; an effect the other way counts as inactive or inconclusive.

How the values were obtained:
[1] = qHTS assay to identify small molecule inhibitors of chordoma cells - UCH-2 (AID 1259356); details: UCH-2 chordoma viability, CellTiter-Glo ATP luminescence, 48 h; series mostly up to 46.1 µM
[2] = P-glycoprotein substrates identified in KB-8-5-11 adenocarcinoma cell line, qHTS therapeutic library screen (AID 1346987); details: KB-8-5-11 (P-gp overexpressing) viability, CellTiter-Glo, 72 h; series mostly up to 44.5 µM; note: nearly all actives have a fitted effect of over 65% in size
Method in brief: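 P-gp-mediated resistance screen: KB-8-5-11 cells treated 72 h with compounds in dose-response. CellTiter-Glo viability.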

[3] = NS1 protein of Zika virus - qHTS assay to identify small molecule inhibitors in human HEK 293 cells (AID 1347053); details: HEK293 ZIKV MR766 infection, NS1 TR-FRET, 24 h; series mostly up to 46.1 µM; note: nearly all actives have a fitted effect of over 55% in size
Method in brief: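 HEK 293 cells, seeded 20 h at 37 C, were pretreated with compound 1 h, then infected with ZIKV MR766 (MOI = 0.5) for 24 h. NS1 was read by TR-FRET with two anti-NS1 antibodies, normalized to uninfected and infected wells.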

[4] = qHTS of pediatric cancer cell lines to identify multiple opportunities for drug repurposing: Primary screen for TC32 cells (AID 1347089); details: TC32 Ewing sarcoma viability, CellTiter-Glo luminescence, 48 h; series mostly up to 45.8 µM; note: nearly all actives have a fitted effect of over 60% in size
Method in brief: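 Luminescent CellTiter-Glo read-out of metabolically active TC32 cells after 48 h compound exposure. Primary: MIPE 11-point, 0.78 nM–46 µM; NPC 8-point, 0.59 nM–46 µM. Confirmatory: 11-point dilutions.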

[5] = qHTS of pediatric cancer cell lines to identify multiple opportunities for drug repurposing: Primary screen for DAOY cells (AID 1347090); details: DAOY medulloblastoma viability, CellTiter-Glo luminescence, 48 h; series mostly up to 46 µM; note: nearly all actives have a fitted effect of over 55% in size
Method in brief: (§1)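 Eight- or eleven-point concentration series, 48 h treatment at 37 degrees C in growth media; readout CellTiter-Glo luminescence. Potency and efficacy were taken from the concentration-response curves.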

[6] = qHTS of pediatric cancer cell lines to identify multiple opportunities for drug repurposing: Primary screen for SJ-GBM2 cells (AID 1347091); details: SJ-GBM2 viability, CellTiter-Glo luminescence, 48 h; series mostly up to 46 µM
Method in brief: as §1

[7] = qHTS of pediatric cancer cell lines to identify multiple opportunities for drug repurposing: Primary screen for SK-N-MC cells (AID 1347093); details: SK-N-MC viability, CellTiter-Glo luminescence, 48 h; series mostly up to 46 µM
Method in brief: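 Metabolically active cells were quantified by ATP-dependent luminescence (CellTiter-Glo, 15 min at room temperature) following 48 h treatment. Cells had been plated at 500-1,000 per well and settled for 5 h beforehand.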

[8] = qHTS of pediatric cancer cell lines to identify multiple opportunities for drug repurposing: Primary screen for BT-37 cells (AID 1347094); details: BT-37 viability, CellTiter-Glo luminescence, 48 h; series mostly up to 57.3 µM
Method in brief: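 Luminescence from CellTiter-Glo served as readout of metabolically active cells after 48 h compound exposure. Titrations: MIPE 11-point, from 0.78 nM; NPC 8-point, from 0.59 nM (final). Concentration-response curves came straight from the primary screen.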

[9] = qHTS of pediatric cancer cell lines to identify multiple opportunities for drug repurposing: Primary screen for A673 cells (AID 1347092); details: A673 Ewing sarcoma viability, CellTiter-Glo ATP luminescence, 48 h; series mostly up to 46 µM; note: nearly all actives have a fitted effect of over 45% in size
Method in brief: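 A673 cells (500-1,000 cells/well in growth media) were pre-incubated 5 h at 37 degrees C, then exposed to compounds for 48 h. Viability was read as CellTiter-Glo luminescence; concentration-response curves came directly from the primary screen.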

Measured: Potency

COCC(=O)Nc1c(I)c(C(=O)NCC(O)CO)c(I)c(C(=O)N(C)CC(O)CO)c1I (configuration not stated)
not listed: [9]
inactive: all other assays above

CC1CCN(CCCC(=O)c2ccc(F)cc2)CC1
not listed: [7]
inactive: all other assays above

OC[C@@H](O)[C@@H](O)[C@H](O)[C@H](O)CO
not listed: [7]
inactive: all other assays above

CC(=O)Nc1cccc(O)c1
not listed: [9]
inactive: all other assays above

Nc1ncnc(Nc2ccccc2)n1
not listed: [7]
inactive: all other assays above

O=C(NCC(O)CO)c1c(I)c(C(=O)NCC(O)CO)c(I)c(N(CCO)C(=O)CO)c1I (configuration not stated)
not listed: [9]
inactive: all other assays above

Nc1c2c(nc3c1CCC3)CCCC2
not listed: [9]
inactive: all other assays above

CC(CSC(=O)c1ccccc1)C(=O)N1C[C@@H](Sc2ccccc2)C[C@H]1C(=O)O (some centres not stated)
not listed: [7]
inactive: all other assays above

CC(=O)Nc1ccc(C(=O)O)cc1
not listed: [9]
inactive: all other assays above

CC[N+](C)(CC)CCOC(=O)C1c2ccccc2Oc2ccccc21
not listed: [9]
inactive: all other assays above

O=C(OOC(=O)c1ccccc1)c1ccccc1
not listed: [7]
inactive: all other assays above

CCCCCCCC(=O)OCC(COC(=O)CCCCCCC)OC(=O)CCCCCCC
not listed: [7] | [9]
inactive: all other assays above

O=C(O)CNC(=O)c1ccccc1I
not listed: [6]
inactive: all other assays above

CCC(C)(CN(C)C)OC(=O)c1ccccc1 (configuration not stated)
not listed: [6] | [9]
inactive: all other assays above

O=C(O)CCCCC1CCSS1 (configuration not stated)
not listed: [6]
inactive: all other assays above

Cc1ccsc1/C=C/C1=NCCCN1C
not listed: [6]
inactive: all other assays above

O=C(/C=C/c1ccc(O)c(O)c1)O[C@@H]1C[C@@](OC(=O)/C=C/c2ccc(O)c(O)c2)(C(=O)O)C[C@@H](O)[C@@H]1O
not listed: [5]
inactive: all other assays above

CCCC(O)C(CC)CO (configuration not stated)
not listed: [6]
inactive: all other assays above
